This note sets out measurements from PubChem BioAssay (NCATS).

A short description of test [1]: AP1 Signaling Pathway (AID 357).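 Note: ME-180 reporter cells stimulated with EGF at its EC50 level; % is set by controls: 0 for no effect and ±100 for the full control effect.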 The following applies: ME-180 AP-1-bla reporter, EGF-induced, beta-lactamase ratio, 5 h. An outline of the steps: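 AP-1-bla ME-180 cells, Opti-MEM + 0.5% dialyzed FBS, plated overnight 37 °C. Cpd titration + EC50 EGF, 5 h 37 °C. CCF4 2.5 h RT; ex 405, em 460/530 ratio → %activity, AC50.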
The target in test [2] is Cytochrome P450 1A2 (Homo sapiens) (UniProt P05177). In words: p450-cyp1a2 (AID 410; calls by dose curve; note: potency is the fitted concentration of half-maximal effect;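 for activity change, negative = inhibition: -100% = full effect of reference inhibitor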). The method in brief: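 Human CYP1A2 (20nM) demethylated Luciferin-ME at its Km (100uM) in 100mM KPO4. After 10 min compound preincubation, NADPH regeneration ran the reaction 60 min at room temperature. Luciferin was read by luminescence, normalized to 57 uM furafylline.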
Cytochrome P450 1A2 (Homo sapiens), sequence (P05177 whole entry, looked up): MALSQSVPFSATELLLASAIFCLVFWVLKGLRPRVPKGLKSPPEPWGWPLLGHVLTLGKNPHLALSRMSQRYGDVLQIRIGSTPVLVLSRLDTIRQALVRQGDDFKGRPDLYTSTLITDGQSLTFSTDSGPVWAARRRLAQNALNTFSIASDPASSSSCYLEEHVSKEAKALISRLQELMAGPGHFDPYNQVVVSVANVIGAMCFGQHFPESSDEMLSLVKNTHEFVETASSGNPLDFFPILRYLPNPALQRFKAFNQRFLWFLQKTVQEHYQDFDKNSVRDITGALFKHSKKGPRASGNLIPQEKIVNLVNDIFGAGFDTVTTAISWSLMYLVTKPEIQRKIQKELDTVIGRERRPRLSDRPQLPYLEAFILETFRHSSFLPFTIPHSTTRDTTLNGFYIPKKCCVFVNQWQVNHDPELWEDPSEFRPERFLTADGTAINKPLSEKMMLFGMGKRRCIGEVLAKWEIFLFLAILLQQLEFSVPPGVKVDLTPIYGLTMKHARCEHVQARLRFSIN
Test [3] in a line: NFAT Signaling Pathway (AID 444).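 Note: carbachol stimulus at about its EC50 of 1 µM final; % is set by controls: 0 for no effect and ±100 for the full control effect.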 The following applies: Jurkat NFAT-bla M1, carbachol, beta-lactamase ratio, 5 h. The method in brief:
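Jurkat cells with NFAT-driven β-lactamase reporter and co-expressed M1 receptor, stimulated with carbachol (final 1 uM, ~EC50), compound titration, 5 h at 37 °C. CCF4 loaded 1 h at RT; 460/530 nm ratio gave %activity and AC50.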

Test [4] is described as follows: Stat Signaling Pathway (AID 446).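 Note: ME-180 cervical cancer cells given 40 pM IL-6 alongside compound; SIE-controlled beta-lactamase reporter measured as 460/530 nm FRET emission ratio; % is set by controls: 0 for no effect and ±100 for the full control effect.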 Particulars: ME-180 SIE beta-lactamase reporter, IL-6 stimulated, 5 h; at 38 µM (top of the series) unless noted. The method in brief: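 ME-180 SIE-bla cells; overnight plating; cpd + IL-6 40 pM, 5 h, 37 C; LiveBLAzer 2.5 h RT; 460/530 nm emission ratio. Normalized to 300 pM IL-6 and 125 nM JAK inhibitor controls.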
In test [5] the target is Glucocorticoid receptor (Homo sapiens) (UniProt P04150). In words: GR-GFP Redistribution (AID 450;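 active = compounds whose dose series gives a full or clear partial fitted curve of increased nuclear translocation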; note: potency is the fitted concentration of half-maximal effect). The following applies: U2OS GR-GFP nuclear translocation, laser cytometry, 2 h.
Glucocorticoid receptor (Homo sapiens), sequence (P04150 whole entry, looked up): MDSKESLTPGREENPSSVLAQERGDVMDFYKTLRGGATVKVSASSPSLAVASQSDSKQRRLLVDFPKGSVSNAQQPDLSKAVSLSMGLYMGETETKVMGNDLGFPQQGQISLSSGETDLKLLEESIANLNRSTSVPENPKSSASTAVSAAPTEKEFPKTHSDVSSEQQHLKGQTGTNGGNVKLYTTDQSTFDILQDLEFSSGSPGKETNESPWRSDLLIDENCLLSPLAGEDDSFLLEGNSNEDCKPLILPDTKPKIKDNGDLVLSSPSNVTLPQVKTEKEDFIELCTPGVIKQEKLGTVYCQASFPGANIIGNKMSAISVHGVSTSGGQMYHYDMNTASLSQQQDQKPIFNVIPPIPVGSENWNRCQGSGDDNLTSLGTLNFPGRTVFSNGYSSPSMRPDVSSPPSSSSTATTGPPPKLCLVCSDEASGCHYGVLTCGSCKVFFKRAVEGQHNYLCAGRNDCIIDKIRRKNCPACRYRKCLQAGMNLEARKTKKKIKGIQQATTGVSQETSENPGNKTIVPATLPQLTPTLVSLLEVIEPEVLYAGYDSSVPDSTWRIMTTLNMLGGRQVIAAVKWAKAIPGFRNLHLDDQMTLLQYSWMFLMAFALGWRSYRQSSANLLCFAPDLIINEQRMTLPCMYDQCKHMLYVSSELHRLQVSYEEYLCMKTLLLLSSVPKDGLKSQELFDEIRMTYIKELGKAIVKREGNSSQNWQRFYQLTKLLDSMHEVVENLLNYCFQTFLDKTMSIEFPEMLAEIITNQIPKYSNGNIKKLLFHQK
For test [6] the target is unchanged. In words: GR-EFC Redistribution (AID 451; calls by dose curve; note: potency is the fitted concentration of half-maximal effect). Particulars: CHO-K1 GR-EFC translocation, beta-gal luminescence, 2 h. An outline of the steps:
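CHO-K1 cells expressing nuclear EA and GR-ED fragments of b-gal; compounds titrated up to 46 uM final, 2 h at 37 C. GR nuclear translocation read as complemented b-gal luminescence after 1 h RT detection.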

Test [7] concerns the target Mitogen-activated protein kinase 10 (Mus musculus) (UniProt Q61831). In words: JNK3 AlphaScreen Assay (AID 530).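 Note: kinase came from lysate of stimulated human HepG2 cells; signal reports phosphorylation of biotinylated GST-cJun 1-79 at Ser73 with 10 µM ATP; % is set by controls: 0 for no effect and ±100 for the full control effect.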 An outline of the steps:
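qHTS format: compounds tested as titrations against IL-1beta/TNF-alpha-activated HepG2 lysate JNK3 with biotin-GST-cJun substrate and 10 uM ATP at room temperature. Loss of anti-phospho-cJun AlphaScreen signal indicates inhibition.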
(In general: In Alpha technology, singlet oxygen from a donor bead excites a nearby acceptor bead.)

The mark [8] stands for this setting: at 38 µM (top of the series) unless noted.

SMILES strings stand for the structures. Several values for one entry are separate records, joined by “and”; a condition that tells them apart may be missing. Identical values can stand only once. Values without a mark were called inactive. Results filed as inconclusive are left out. Activity calls are given as the source filed them. Unless noted, calls come from the whole dose curve; as a rule, active = well fitted curve in either direction with a large enough effect (not every such curve was filed as active); inconclusive = small, poorly fitted or top-dose-only effect, or another doubt; inactive = flat fitted curve, though single readings scatter.

Regarding `O=C1Cc2c([nH]c3ccc(Br)cc23)-c2ccccc2N1`, the activity change, negative = inhibition in test [1] (setting [8]) was -104% (active); in test [3] (setting [8]) it was -74.4% (active). Also, the Potency was 1.26 µM (active) and 158 nM (active) in test [2]; above 46 µM in test [5]; above 46 µM in test [6]. Moreover, in test [4], the activity, negative = inhibition was -29.2% (active). The call in test [7] was inactive.
For the molecule `CCCCCCC/C=C\CCCCCCCCC(=O)O`, the activity change, negative = inhibition was 12.5% in test [1] (setting [8]) and -3.56% in test [3] (setting [8]). The Potency in test [2] is 31.6 µM (active); in test [5], above 46 µM; in test [6], above 46 µM. Also, the activity, negative = inhibition in test [4] was -1.08%. Also, in test [7], the molecule was classed as inactive.
In the case of `CCCn1c(=O)c2[nH]c(C3CCCC3)nc2n(CCC)c1=O`, the activity change, negative = inhibition was -7.55% in test [1] (at 17.2 µM (top of the series)), -12.1% in test [1] (at 38 µM (top of the series)), 11.5% in test [3] (at 17.2 µM (top of the series)) and -0.836% in test [3] (at 38 µM (top of the series)). Moreover, the Potency was 1.26 µM (active) and 251 nM (active) in test [2]; > 46 µM and > 20.6 µM in test [5]; above 46 µM in test [6]. For the same molecule, the outcome in test [7] was inactive.
`CCN(CC)CCOC(=O)c1cc(Cl)c(N)cc1OC`: the activity change, negative = inhibition is 11.7% in test [1] (setting [8]) and -3.84% in test [3] (setting [8]). In addition, the figures for the Potency in test [2], in test [5] and in test [6] were 12.6 µM (active), above 46 µM and above 46 µM, respectively. Moreover, the activity, negative = inhibition in test [4] is -0.802%. In addition, the outcome in test [7] was inactive.
As for `N#C/C(=C\c1ccc(O)c(O)c1)C(=O)NCCCNC(=O)/C(C#N)=C/c1ccc(O)c(O)c1`, the activity change, negative = inhibition in test [1] (setting [8]) was -12.1%; in test [3] (setting [8]), 7.05%. In addition, the Potency result in test [2] is “inactive”. For the same molecule, in test [4], the activity, negative = inhibition is -7.91%. The Potency in test [5] and in test [6] was above 46 µM each time.
For the molecule `COCc1nc2c([nH]1)c(=O)n(C)c(=O)n2CC(C)C`, the activity change, negative = inhibition in test [1] (setting [8]) was 1.03%; in test [3] (setting [8]), 9.41%. The Potency was 12.6 µM (active) in test [2], above 46 µM in test [5] and above 46 µM in test [6]. Moreover, in test [4], the activity, negative = inhibition was -22%.
As to `O=c1ccc2c(OCCCCc3ccccc3)c3ccoc3cc2o1`, the activity change, negative = inhibition is -12.4% in test [1] (setting [8]) and -20.3% in test [3] (setting [8]). In addition, the values for the Potency in test [2], in test [5] and in test [6] were 0.501 µM (active), above 46 µM and above 46 µM, respectively. Further, the activity, negative = inhibition in test [4] was 3.59%.
Turning to `O=c1[nH]c2ccccc2c2ccccc12`, the activity change, negative = inhibition in test [1] (setting [8]) is -9.69%; in test [3] (setting [8]), 8.86%. Also, the Potency in test [2] was 0.251 µM (active); in test [5] it was above 46 µM; in test [6] it was above 46 µM. Besides, the activity, negative = inhibition in test [4] is -7.28%.
As to `CSC(=N)N`, the activity change, negative = inhibition in test [1] (setting [8]) is -0.186%; in test [3] (setting [8]), 4.79%. Besides, in test [2], the Potency result is “inactive”.
